Bioassay records deposited in PubChem BioAssay by National Center for Advancing Translational Sciences (NCATS).
RE007 growth inh: less growth of the S. pombe RE007 Vpr strain; S. pombe RE007 Vpr strain, BacTiter-Glo ATP luminescence, 24 h; hit rate 0.21% among 360,000; Potency, µM (doses to about 92.2 µM), for inactives: at the highest dose activity change, negative = less growth, hits mostly inhibitors; active = well fitted falling curve with a large enough effect; inconclusive = small, poorly fitted or top-dose-only effect; inactive = no such curve, though single readings can be large or run the other way; note: potency is the fitted concentration of half-maximal effect; % is set by controls: 0 for no effect and ±100 for the full control effect; nearly all actives have a fitted effect of over 50% in size
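Fission yeast RE007 carrying one integrated HIV-1 vpr copy, seeded at OD 0.01 in PMG+AL medium with 23 nL pinned compound. Grown 24 h at 30 degrees; viability read by BacTiter-Glo luminescence after 5 min.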
Tb PYK inh: blocks Trypanosoma brucei pyruvate kinase. Q57TT1. TbPYK enzyme, Kinase-Glo Plus ATP luminescence, 45 min. Potency, µM (doses to about 76.8 µM), inactives show top-dose activity, negative = inhibition, most hits filed as inhibitors. hit rate 0.12% among 410,000; note: potency is the fitted concentration of half-maximal effect; % is set by controls: 0 for no effect and ±100 for the full control effect; nearly all actives have a fitted effect of over 50% in size
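Activity of T. brucei pyruvate kinase was followed by Kinase-Glo Plus luminescence after the enzyme reacted 45 min at room temperature with 130 uM ADP (final) and substrate. Test compounds were added before ADP at multiple concentrations.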
Giardia FBPA inh-1: Giardia lamblia aldolase inhibition; Potency, µM (doses to about 59.6 µM), inactives show at the top dose activity, negative = inhibition, most hits filed as inhibitors; A8B2U2; purified Giardia FBPA; AID 2451; hit rate 0.71% among 290,000; note: potency is the fitted concentration of half-maximal effect; % is set by controls: 0 for no effect and ±100 for the full control effect; nearly all actives have a fitted effect of over 55% in size
Target sequence (A8B2U2 whole entry, looked up): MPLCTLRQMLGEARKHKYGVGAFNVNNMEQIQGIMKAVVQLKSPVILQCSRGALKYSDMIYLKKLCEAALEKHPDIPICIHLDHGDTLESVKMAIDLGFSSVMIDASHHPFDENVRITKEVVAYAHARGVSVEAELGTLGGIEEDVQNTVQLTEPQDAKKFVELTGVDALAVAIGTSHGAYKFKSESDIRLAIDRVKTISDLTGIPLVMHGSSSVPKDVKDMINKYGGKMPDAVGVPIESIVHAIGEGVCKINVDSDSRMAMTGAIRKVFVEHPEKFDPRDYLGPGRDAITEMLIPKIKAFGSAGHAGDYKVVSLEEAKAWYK
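Giardia FBPA (40 nM reagent) was preincubated 10 min at RT with compound (up to 57.5 uM final), then substrate plus GAPDH/TPI/NAD/arsenate coupling system with diaphorase/resazurin was added; resorufin fluorescence (525/598 nm) was read after 20 min.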
CHX counter: counter-screen hit for Shiga toxin inhibitors, cycloheximide; cell reporter, cycloheximide protein synthesis inhibition counterscreen; max response, %; hit rate 12% among 300,000; AID 2314; in the data active = max response mostly above about 13%, no sharp cut-off; inactive = mostly below about 14%; note: read at 38.3 µM for the half of the compounds with a filed dose; 0% is about no effect
LmPK inhibitor: blocks Leishmania mexicana pyruvate kinase activity; Potency, µM (titrated, usually from 57.5 µM), inactives show at the highest dose activity change, negative = inhibition, actives largely listed as inhibitors; Q27686; hit rate 0.37% among 290,000; AID 1721; purified LmPK, Kinase-Glo ATP luminescence, 1 h; note: potency is the fitted concentration of half-maximal effect; % is set by controls: 0 for no effect and ±100 for the full control effect
Target sequence (Q27686 whole entry, looked up): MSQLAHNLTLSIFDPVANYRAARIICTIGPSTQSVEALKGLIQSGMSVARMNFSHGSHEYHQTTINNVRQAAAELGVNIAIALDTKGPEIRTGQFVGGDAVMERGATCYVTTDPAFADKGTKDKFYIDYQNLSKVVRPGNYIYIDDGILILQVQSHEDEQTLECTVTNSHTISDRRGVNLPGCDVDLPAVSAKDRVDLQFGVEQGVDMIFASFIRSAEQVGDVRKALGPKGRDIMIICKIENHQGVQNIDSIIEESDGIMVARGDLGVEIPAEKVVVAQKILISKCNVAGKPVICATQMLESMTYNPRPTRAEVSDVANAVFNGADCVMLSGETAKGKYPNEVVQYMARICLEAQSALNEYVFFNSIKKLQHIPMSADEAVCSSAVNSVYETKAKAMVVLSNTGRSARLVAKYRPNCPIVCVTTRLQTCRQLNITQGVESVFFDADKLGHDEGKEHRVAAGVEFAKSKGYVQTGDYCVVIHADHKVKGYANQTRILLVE
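ATP generated from ADP (0.1 mM) and PEP (0.5 mM) by 0.1 nM LmPK over 1 h at room temperature (pH 7.2 imidazole buffer) was detected by coupled luciferase luminescence. Values were normalized to uninhibited and no-enzyme wells.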
Shiga toxin inh: inhibitors of Shiga toxin in Vero cells | Vero cells, Shiga toxin protein synthesis inhibition reporter | inhibition, % at 38.7 µM | AID 2315 | hit rate 9.2% among 290,000; in the data active = inhibition mostly above about 28%, no sharp cut-off; inactive = mostly below about 43%; note: 0% is about no effect
Giardia growth: blocks growth of Giardia lamblia trophozoites; shares compounds with Giardia FBPA inh-1; hit rate 5% among 1,500; AID 2785; Potency, µM (top dose mostly 57.5 µM), for the others: top-dose activity change, negative = inhibition, hits mostly inhibitors; Giardia lamblia trophozoite growth inhibition;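 note: potency is the fitted concentration of half-maximal effect; trophozoites exposed to compound for 48 h at 37 °C; % is set by controls: 0 for no effect and ±100 for the full control effect; nearly all actives have a fitted effect of over 70% in size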
Mammal cell tox: toxic to mammalian cells in Giardia aldolase counter-screen; shares compounds with Giardia FBPA inh-1; mammalian cell viability counter-screen, qHTS; Potency, µM (titrated, usually from 57.5 µM), without a hit: at the highest dose viability change, negative = toxicity, most hits filed as inhibitors; hit rate 4% among 1,500;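 note: Chinese hamster ovary cells used as mammalian cytotoxicity surrogate; viability measured as cellular ATP by luminescence; potency is the fitted concentration of half-maximal effect; compound exposure lasted 48 h before reading; % is set by controls: 0 for no effect and ±100 for the full control effect; nearly all actives have a fitted effect of over 60% in size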
Giardia FBPA inh-2: confirmation of Giardia fructose-bisphosphate aldolase inhibitors; purified Giardia aldolase enzyme activity, qHTS; shares compounds with Giardia FBPA inh-1; Potency, µM (highest dose often 57.5 µM), for the others: top-dose activity change, negative = inhibition, usual class: inhibitors; AID 2787; hit rate 5% among 1,500; note: potency is the fitted concentration of half-maximal effect; % is set by controls: 0 for no effect and ±100 for the full control effect; nearly all actives have a fitted effect of over 45% in size
Rabbit FBPA inh: rabbit FBP aldolase inhibition by Giardia aldolase hits. shares compounds with Giardia FBPA inh-1. Rabbit muscle FBPA enzyme inhibition, selectivity counter-screen. hit rate 4% among 1,500. Potency, µM (titrated, usually from 57.5 µM), for inactives: at the top dose activity, negative = inhibition, hits mostly inhibitors; note: potency is the fitted concentration of half-maximal effect; % is set by controls: 0 for no effect and ±100 for the full control effect; nearly all actives have a fitted effect of over 60% in size
GAPDH counter: counter-screen for Giardia aldolase inhibitors: GAPDH coupling enzyme; shares compounds with Giardia FBPA inh-1; GAPDH coupling enzyme counterscreen, biochemical, qHTS; Potency, µM (top dose mostly 57.5 µM), for inactives: at the top dose activity change, negative = inhibition, hits mostly inhibitors; hit rate 6% among 1,500; note: potency is the fitted concentration of half-maximal effect; % is set by controls: 0 for no effect and ±100 for the full control effect; nearly all actives have a fitted effect of over 55% in size
Numbers without * were called inactive; ? = inconclusive; / = no result shown; [ ] = remark or other dose. This is one part of a sample in which hits are shown more often than they occur. Unless noted, calls come from the whole dose curve; as a rule, active = well fitted curve in the direction sought with a large enough effect; inconclusive = small, poorly fitted or top-dose-only effect, or another doubt; inactive = no such curve, though single readings can be large; an effect the other way counts as inactive or inconclusive.

SMILES	RE007 growth inh	Tb PYK inh	Giardia FBPA inh-1	CHX counter	LmPK inhibitor	Shiga toxin inh	Giardia growth	Mammal cell tox	Giardia FBPA inh-2	Rabbit FBPA inh	GAPDH counter
COc1ccc(-c2cc3c(=O)n(CC(=O)Nc4cc(C)ccc4C)ccn3n2)cc1	/	-6%	/	/	/	/	/	/	/	/	/
COC(=O)c1nnc(-c2ccccc2)nc1OC	-26%	-4%	0%	5	-3%	-9	/	/	/	/	/
Cc1cccc(C(=O)NNC2=C(C(=O)C(F)(F)F)CCC2)c1O	-6%	-1%	-6%	15	9%	17	/	/	/	/	/
COc1ccc(CN2CCN(Cc3ccccc3F)CC2)cc1	-17%	8%	16µM*	-1	-5%	-8	16%	-3%	-1%	9%	1%
CCC(C)NCCOc1ccc(C(C)(C)c2ccccc2)cc1 (configuration not stated)	7%	-4%	18µM*	-4	10%	-17	?	-9%	9%	10%	0%
COc1ccc(CN2CCN(Cc3ccccc3F)CC2)c(OC)c1	-6%	-5%	13µM*	-3	-5%	-21	19%	0%	-3%	7%	-14%
O=C(O)/C=C/c1ccc([N+](=O)[O-])o1	-6%	-9%	-6%	-2	7%	-8	/	/	/	/	/
COc1cc(/C=N/NC2=NS(=O)(=O)c3ccccc32)ccc1OC(C)=O	11%	6%	11µM*	-3	-9%	-2	7%	8%	7%	11%	8%
Nc1ccc(S(=O)(=O)NCc2ccccn2)cc1	11%	-1%	-5%	-2	-2%	3	/	/	/	/	/
Cc1nc(N)sc1-c1csc(Nc2cccc(C(=O)O)c2)n1	11%	-18%	18µM*	-1	-2%	-9	-23%	6%	?	32µM*	32µM*
NS(=O)(=O)c1ccc(-c2ccc(/C=C3\NC(=S)NC3=O)o2)cc1	-25%	?	16µM*	-2	-2%	-6	?	1%	-25%	-15%	-7%
Cc1ccc(-n2c(C)nc3c(cnn3-c3ccccc3)c2=O)cc1	/	3%	/	/	/	/	/	/	/	/	/
COc1ccc(C(=O)NNC(=O)C(=O)Nc2cccc3ccccc23)cc1	-19%	7%	0%	-11	-1%	-5	/	/	/	/	/
CN1CCc2c(sc(NC(=O)c3cc(Cl)sc3Cl)c2C(N)=O)C1	-5%	1%	32µM*	25*	-2%	30*	-65%	?	4%	2%	0%
Cc1cccc(-c2noc(CCC(=O)N3CCN(c4cc(C)ccc4C)CC3)n2)c1	-4%	3%	/	/	/	/	/	/	/	/	/
O=C(CCc1nnc(COc2ccccc2)o1)NCc1ccc(Cl)s1	2%	-6%	1%	6	1%	13	/	/	/	/	/
CCOc1ncccc1C(=O)NCC(c1ccccc1)N(C)C (configuration not stated)	-4%	-4%	/	2	-6%	-16	/	/	/	/	/
Cc1ccccc1NC(=S)NC(=O)/C=C/c1ccco1	-17%	-14%	-29%	17	13%	13	/	/	/	/	/
Cc1nnc(SCC2=C(C(=O)O)N3C(=O)C(NC(=O)C(C)n4nc(C(F)(F)F)cc4C)C3SC2)s1 (configuration not stated)	2%	-5%	6.3µM*	15	-2%	-16	-11%	-6%	2%	2%	14%
CCN(CC)S(=O)(=O)c1cccc(C(=O)N/N=C/c2cc(OC)c(O)c(OC)c2)c1	5%	-10%	-6%	6	1%	-4	/	/	/	/	/
Cn1cnc([N+](=O)[O-])c1Sc1ncccc1N	-15%	-3%	18µM*	0	5%	-14	27%	3%	1%	6%	-18%
COCc1nnc(NC(=O)c2ccc(S(=O)(=O)N3CCCc4ccccc43)cc2)o1	16%	0%	18µM*	7	-5%	-8	1%[10.4 µM]	-12%	-2%	11%	0%
CC(=O)Nc1ccc(S(=O)(=O)NNC(=S)NCC2CCCO2)cc1 (configuration not stated)	-8%	-4%	13µM*	-3	0%	11	133%	2%	11%	9%	11%
COc1ccccc1NC(=S)N(Cc1ccc(C)cc1)Cc1ccccn1	6%	-5%	18µM*	-6	-1%	50	60%	-7%	6%	11%	18%
O=C(NCc1cccnc1)NC1CCCCC1	-8%	-2%	-5%	11	-3%	3	/	/	/	/	/
SMILES	RE007 growth inh	Tb PYK inh	Giardia FBPA inh-1	CHX counter	LmPK inhibitor	Shiga toxin inh	Giardia growth	Mammal cell tox	Giardia FBPA inh-2	Rabbit FBPA inh	GAPDH counter
Cc1cccc(CCNC(=O)c2nc(-c3ccc(Cl)cc3)n3c2CCCCC3)c1	/	4%	/	/	/	/	/	/	/	/	/
COc1cccc(CN2CCNCC2)c1	-3%	-6%	3.5µM*	-2	2%	-2	?	-2%	8%	3%	7%
O=C(CCN1CCOCC1)NC1CCCN(Cc2ccccc2F)C1 (configuration not stated)	-10%	0%	7%	-2	-4%	-13	/	/	/	/	/
CCN1CCc2nc(N)sc2C1	-22%	?	11µM*	-2	2%	-32	-19%	14%	?	?	28µM*
Cc1cccc(C(=O)NC(=S)NNC(=O)Cc2ccccc2)c1	-13%	?	?	-5	1%	4	/	/	/	/	/
CC1CCCCN1S(=O)(=O)c1ccc(C(=O)Nc2nnc(-c3ccccn3)o2)cc1 (configuration not stated)	-11%	-6%	18µM*	-4	5%[11.5 µM]	-5	24%	10%	23%	22%	0%
Cc1ccc(/C=C/c2onc(C)c2S(=O)(=O)N2CCC(C(=O)NCc3ccc(C)o3)CC2)cc1	/	3%	/	/	/	/	/	/	/	/	/
CC1=C(C(=O)N2CCOCC2)CC(CC(=O)NC(c2ccccc2)c2ccccc2)C(=O)N1Cc1ccc(F)cc1 (configuration not stated)	2%	13%	/	/	/	/	/	/	/	/	/
